Results on five compounds are retold here after PubChem BioAssay.

In test [1] the test system is PRMT1 (protein arginine N-methyltransferase 1). The test is described as follows: PRMT1 binders on small-molecule microarrays, primary screen, biochemical, small-molecule microarray, 635 nm fluorescence (AID 1088).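 Further: binding of Prmt1 protein to compounds spotted on small-molecule microarray slides.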 Particulars: small-molecule microarray binding, higher = more signal.
Test [2] is described as follows: yeast growth modulation, basal conditions, primary screen, YJM789 clinical isolate, OD600, 24 h (AID 1089).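 Further: growth of clinical yeast isolate S. cerevisiae YJM 789 seeded 1000 cells per well; test concentration not given here.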 Particulars: S. cerevisiae YJM789 growth, higher = more signal, called active from +8 up or from −8 down.
Test [3] can be described thus: fission yeast growth modulation, primary screen, strain 972, OD600, 24 h, no modulator (AID 1090).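 Further: basal condition with compound alone and no growth modifier present; test concentration not given here.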 To be noted: S. pombe 972 growth, higher = more signal, called active from +8 up or from −8 down.
Test [4] in a line: S. cerevisiae growth modulation with rapamycin, primary screen, strain BY4716, OD600, 96 h (AID 1091). Further: test concentration not given here. To be noted: higher = more signal, called active from +8 up or from −8 down.
Test [5] deals with Torsin-1A-interacting protein 2 (Homo sapiens) (UniProt Q8NFQ8). Put plainly: LULL1 binders on small-molecule microarray, primary screen, cell lysate, human LULL1 lysate, 635/667 nm fluorescence (AID 1092).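 Further: probe is lysate of COS7 cells overexpressing human LULL1; score merges per-feature 667 nm fluorescence with signal-to-noise.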 Particulars: hLULL1 lysate binding, 635 nm fluorescence, higher = more signal.
A short description of test [6]: E. coli growth modulation, two-sided OD650, primary screen, E. coli filamentation project, strain DRC41, 24 h (AID 1093).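 Further: MC1000 strain lacking acrAB efflux and sulA so SOS filamentation is blocked; test concentration not given here.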 To be noted: OD650, 24 h, higher = more signal, called active from +8 up or from −8 down.
The nature of test [7]: small-molecule microarray binders of probe aLefty2, primary screen, biochemical, biotinylated probe, 635/667 nm fluorescence (AID 1094).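 Further: score merges spot fluorescence near 667 nm with spot signal-to-noise ratio.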 Particulars: higher = more signal.
In test [8] the test system is Noggin (protein binding on small-molecule microarray). The test is described as follows: Noggin binders on small-molecule microarray, primary screen, biochemical, 635/667 nm fluorescence (AID 1095).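 Further: score merges 667 nm feature fluorescence with signal to noise over triplicate slides.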 Particulars: 635 nm fluorescence, higher = more signal.
In test [9] the target is Neurogenic locus notch homolog protein 3 (Homo sapiens) (UniProt Q9UM47). The test is described as follows: NOTCH3 binders on small-molecule microarray, primary screen, biochemical, 635/667 nm fluorescence (AID 1096). Particulars: NOTCH3 binding, 635 nm fluorescence, higher = more signal.
Test [10] in a line: small-molecule microarray binders of probe aEGFR, primary screen, biochemical, biotinylated probe, 635/667 nm fluorescence (AID 1097).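 Further: probe is a biotinylated anti-EGFR antibody binding compounds printed on slides; score combines fluorescence near 667 nm and signal to noise of each spot.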 To be noted: higher = more signal.
The test system of test [11] is Plasmodium falciparum Sir2 (PF13_0152, Sir2A). Put plainly: pfSir2 binders on small-molecule microarrays, primary screen, biochemical, small-molecule microarray, 635 nm fluorescence (AID 1098).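 Further: score merges spot fluorescence intensity with its signal-to-noise ratio.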 Particulars: small-molecule microarray binding, fluorescence 635 nm; higher = more signal.
A short description of test [12]: small-molecule microarray binders of probe aDKK1, primary screen, biochemical, biotinylated probe, 635/667 nm fluorescence (AID 1099).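 Further: score merges 667nm spot fluorescence with signal to noise across triplicate slides; reference of the scale not given here.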 To be noted: higher = more signal.
Test [13] in a line: small-molecule microarray binders of probe aCHRDL2, primary screen, biochemical, biotinylated probe, 635/667 nm fluorescence (AID 1100). To be noted: higher = more signal.
Test [14] is described as follows: splicing luciferase reporter signal modulators, primary screen, spliceosome inhibition project, cell-based, HEK293, splice +/- reporter (AID 1101).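 Further: HEK293 cells carrying a splicing-competent luciferase reporter gene; test concentration not given here.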 Particulars: luminescence, 24 h, higher = more signal, called active from +8 up or from −8 down. A general note: Reporter assays use an easily measured gene product as a stand-in for the process of interest.
Test [15] has as its target Fibroblast growth factor 10 (Homo sapiens) (UniProt O15520). Put plainly: FGF10 binders on small-molecule microarrays, primary screen, biochemical, small-molecule microarray, 635 nm fluorescence (AID 1102). Particulars: FGF10 binding, fluorescence 635 nm, higher = more signal.
In test [16] the test system is glycogen synthase kinase-3 (GSK3A per assay name; protocol says GSK3B). Put plainly: GSK3 binders on small-molecule microarrays, primary screen, biochemical, small-molecule microarray, 635 nm fluorescence, GSK3A (AID 1103). Further: the record names both GSK3A and GSK3B. Particulars: small-molecule microarray binding, fluorescence 635 nm; higher = more signal.
Test [17] has as its target Epidermal growth factor receptor (Homo sapiens) (UniProt P00533). Put plainly: EGFR binders on small-molecule microarrays, primary screen, biochemical, small-molecule microarray, 635 nm fluorescence (AID 1104).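 Further: score merges 667 nm emission intensity with spot signal to noise over triplicate slides.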 Particulars: EGFR binding, higher = more signal.
The target in test [18] is Follistatin-related protein 3 (Homo sapiens) (UniProt O95633). Put plainly: FSTL3 binders on small-molecule microarrays, primary screen, biochemical, small-molecule microarray, 635 nm fluorescence (AID 1105).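 Further: score merges emission near 667 nm and signal to noise per printed spot across three slides.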 To be noted: FSTL3 binding, higher = more signal.
The target of test [19] is Dickkopf-related protein 1 (Homo sapiens) (UniProt O94907). Put plainly: DKK1 binders on small-molecule microarrays, primary screen, biochemical, small-molecule microarray, 635 nm fluorescence scan (AID 1106).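 Further: score merges emission near 667 nm with signal to noise over three replicate slides.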 Particulars: DKK1 binding, higher = more signal.
Test [20] concerns Inhibin beta A chain (activin A). The test is described as follows: INHBA (activin A) binders on microarrays, primary screen, biochemical, small-molecule microarray, 635 nm fluorescence scan (AID 1107).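 Further: mouse activin A protein probed at 4.33 µg/mL on printed slides; score merges bound-protein fluorescence near 667 nm with spot signal-to-noise.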 To be noted: small-molecule microarray binding, higher = more signal.

SMILES strings stand for the structures. Activity calls are given as the source filed them.

Neurogenic locus notch homolog protein 3 (Homo sapiens), sequence (Q9UM47 whole entry, looked up): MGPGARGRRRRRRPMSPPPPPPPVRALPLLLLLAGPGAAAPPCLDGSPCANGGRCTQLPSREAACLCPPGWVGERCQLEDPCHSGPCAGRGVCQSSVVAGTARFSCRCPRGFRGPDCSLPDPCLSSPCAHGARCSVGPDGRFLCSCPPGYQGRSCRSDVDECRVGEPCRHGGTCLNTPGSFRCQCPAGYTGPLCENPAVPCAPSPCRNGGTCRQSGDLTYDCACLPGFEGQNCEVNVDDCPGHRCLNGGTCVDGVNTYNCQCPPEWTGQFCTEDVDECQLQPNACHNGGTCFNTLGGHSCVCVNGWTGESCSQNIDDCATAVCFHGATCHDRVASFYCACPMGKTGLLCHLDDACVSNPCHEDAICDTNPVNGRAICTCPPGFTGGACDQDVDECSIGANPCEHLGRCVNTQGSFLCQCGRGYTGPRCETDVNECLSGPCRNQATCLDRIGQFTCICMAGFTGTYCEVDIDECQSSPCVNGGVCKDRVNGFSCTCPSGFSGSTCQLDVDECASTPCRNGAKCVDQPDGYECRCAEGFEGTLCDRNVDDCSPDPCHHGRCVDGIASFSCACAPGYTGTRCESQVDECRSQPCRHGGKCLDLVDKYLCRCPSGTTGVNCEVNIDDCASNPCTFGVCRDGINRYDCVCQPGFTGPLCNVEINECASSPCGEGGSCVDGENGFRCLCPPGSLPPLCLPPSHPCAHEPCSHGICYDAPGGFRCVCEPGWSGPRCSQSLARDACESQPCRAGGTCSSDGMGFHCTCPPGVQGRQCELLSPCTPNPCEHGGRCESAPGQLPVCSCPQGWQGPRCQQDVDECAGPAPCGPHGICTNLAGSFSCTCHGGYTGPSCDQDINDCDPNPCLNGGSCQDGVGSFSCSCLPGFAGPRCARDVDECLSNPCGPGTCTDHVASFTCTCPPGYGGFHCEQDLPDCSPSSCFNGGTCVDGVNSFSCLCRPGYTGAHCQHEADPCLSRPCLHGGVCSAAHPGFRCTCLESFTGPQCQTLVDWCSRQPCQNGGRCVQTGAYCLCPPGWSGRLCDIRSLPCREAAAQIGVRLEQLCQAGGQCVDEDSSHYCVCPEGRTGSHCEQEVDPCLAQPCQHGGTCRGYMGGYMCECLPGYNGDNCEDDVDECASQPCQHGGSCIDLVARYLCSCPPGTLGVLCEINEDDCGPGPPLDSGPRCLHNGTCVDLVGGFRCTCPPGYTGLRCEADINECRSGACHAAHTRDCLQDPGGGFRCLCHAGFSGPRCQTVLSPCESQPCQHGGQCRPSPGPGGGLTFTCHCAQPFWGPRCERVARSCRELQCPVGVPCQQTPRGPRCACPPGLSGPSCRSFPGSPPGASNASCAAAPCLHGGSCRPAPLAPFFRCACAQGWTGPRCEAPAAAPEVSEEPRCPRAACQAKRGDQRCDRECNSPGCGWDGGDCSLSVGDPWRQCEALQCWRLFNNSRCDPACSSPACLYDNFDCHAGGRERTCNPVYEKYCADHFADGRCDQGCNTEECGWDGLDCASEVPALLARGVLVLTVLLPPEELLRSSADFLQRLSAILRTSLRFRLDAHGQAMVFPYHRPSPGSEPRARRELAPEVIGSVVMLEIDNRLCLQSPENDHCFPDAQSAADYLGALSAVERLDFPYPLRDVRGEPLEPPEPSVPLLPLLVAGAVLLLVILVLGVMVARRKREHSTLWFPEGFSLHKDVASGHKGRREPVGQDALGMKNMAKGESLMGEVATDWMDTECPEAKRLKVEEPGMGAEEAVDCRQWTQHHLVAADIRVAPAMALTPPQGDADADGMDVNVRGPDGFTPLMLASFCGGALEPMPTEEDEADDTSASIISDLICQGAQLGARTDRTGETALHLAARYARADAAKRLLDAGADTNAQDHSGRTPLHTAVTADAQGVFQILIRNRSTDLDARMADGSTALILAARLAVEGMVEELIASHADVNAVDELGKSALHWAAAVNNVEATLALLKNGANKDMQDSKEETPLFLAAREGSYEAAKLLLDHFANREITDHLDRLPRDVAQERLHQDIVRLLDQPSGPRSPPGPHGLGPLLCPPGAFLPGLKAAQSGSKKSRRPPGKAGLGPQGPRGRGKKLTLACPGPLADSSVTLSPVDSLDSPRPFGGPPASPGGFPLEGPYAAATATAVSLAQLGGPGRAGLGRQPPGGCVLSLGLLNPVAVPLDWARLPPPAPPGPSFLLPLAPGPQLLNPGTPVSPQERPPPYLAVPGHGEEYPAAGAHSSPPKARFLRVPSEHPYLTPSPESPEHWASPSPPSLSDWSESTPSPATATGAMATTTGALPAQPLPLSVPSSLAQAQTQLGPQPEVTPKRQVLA
Dickkopf-related protein 1 (Homo sapiens), sequence (O94907 whole entry, looked up): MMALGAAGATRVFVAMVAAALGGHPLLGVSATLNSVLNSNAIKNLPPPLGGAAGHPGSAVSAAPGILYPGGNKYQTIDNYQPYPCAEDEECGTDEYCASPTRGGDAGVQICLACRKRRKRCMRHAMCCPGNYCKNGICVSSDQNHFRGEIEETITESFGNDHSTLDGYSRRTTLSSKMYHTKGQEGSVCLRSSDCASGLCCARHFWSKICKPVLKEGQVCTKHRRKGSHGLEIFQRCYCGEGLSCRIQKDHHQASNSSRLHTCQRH
Epidermal growth factor receptor (Homo sapiens), sequence (P00533 whole entry, looked up): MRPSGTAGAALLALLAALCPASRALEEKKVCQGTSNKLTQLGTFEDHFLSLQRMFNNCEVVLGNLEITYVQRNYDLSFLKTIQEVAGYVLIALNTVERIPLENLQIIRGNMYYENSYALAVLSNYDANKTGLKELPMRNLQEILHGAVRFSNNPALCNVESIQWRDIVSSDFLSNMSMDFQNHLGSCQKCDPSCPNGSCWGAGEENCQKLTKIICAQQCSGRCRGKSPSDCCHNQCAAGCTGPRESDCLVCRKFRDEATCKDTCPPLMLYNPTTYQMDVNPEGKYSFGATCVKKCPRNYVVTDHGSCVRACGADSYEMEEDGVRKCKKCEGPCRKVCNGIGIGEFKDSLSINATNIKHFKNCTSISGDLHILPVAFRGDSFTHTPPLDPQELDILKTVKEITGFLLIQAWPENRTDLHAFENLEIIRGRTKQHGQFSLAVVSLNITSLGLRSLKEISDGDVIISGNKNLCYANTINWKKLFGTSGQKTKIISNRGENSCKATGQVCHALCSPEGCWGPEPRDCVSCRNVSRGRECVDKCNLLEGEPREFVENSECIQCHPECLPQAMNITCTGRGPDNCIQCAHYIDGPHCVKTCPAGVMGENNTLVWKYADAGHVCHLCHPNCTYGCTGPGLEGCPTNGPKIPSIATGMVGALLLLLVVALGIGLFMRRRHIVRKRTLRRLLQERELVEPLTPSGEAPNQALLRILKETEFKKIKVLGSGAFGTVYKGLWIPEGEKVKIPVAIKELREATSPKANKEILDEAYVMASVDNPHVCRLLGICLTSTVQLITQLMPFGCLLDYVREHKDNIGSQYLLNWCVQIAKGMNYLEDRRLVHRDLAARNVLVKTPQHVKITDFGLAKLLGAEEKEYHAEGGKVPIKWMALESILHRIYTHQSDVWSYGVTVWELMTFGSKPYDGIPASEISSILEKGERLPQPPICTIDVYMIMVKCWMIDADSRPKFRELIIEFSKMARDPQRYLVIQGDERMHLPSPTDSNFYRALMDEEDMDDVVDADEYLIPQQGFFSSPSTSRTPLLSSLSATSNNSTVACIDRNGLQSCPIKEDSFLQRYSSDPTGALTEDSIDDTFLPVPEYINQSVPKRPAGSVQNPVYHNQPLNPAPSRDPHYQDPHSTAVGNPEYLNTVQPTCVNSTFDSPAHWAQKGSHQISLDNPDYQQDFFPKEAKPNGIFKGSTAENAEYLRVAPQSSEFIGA
Torsin-1A-interacting protein 2 (Homo sapiens), sequence (Q8NFQ8 whole entry, looked up): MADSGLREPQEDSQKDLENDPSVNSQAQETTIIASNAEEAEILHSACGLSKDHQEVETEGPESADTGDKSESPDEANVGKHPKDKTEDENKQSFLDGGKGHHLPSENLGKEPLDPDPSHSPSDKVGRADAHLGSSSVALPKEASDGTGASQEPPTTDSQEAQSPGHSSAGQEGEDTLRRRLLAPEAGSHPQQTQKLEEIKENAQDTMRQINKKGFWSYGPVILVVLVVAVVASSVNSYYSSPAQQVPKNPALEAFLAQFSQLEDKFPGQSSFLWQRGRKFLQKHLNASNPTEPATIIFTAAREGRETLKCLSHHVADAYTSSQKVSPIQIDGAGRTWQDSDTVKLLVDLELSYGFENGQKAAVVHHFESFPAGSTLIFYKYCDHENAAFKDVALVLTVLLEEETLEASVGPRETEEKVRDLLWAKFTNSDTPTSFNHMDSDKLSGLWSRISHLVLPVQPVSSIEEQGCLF
Fibroblast growth factor 10 (Homo sapiens), sequence (O15520 whole entry, looked up): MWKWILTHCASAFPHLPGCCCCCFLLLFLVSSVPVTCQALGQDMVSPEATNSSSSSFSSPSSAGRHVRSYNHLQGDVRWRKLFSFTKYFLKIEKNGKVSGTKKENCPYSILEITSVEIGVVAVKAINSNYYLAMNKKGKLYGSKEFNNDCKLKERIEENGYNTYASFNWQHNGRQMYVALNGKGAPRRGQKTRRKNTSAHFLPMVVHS
Follistatin-related protein 3 (Homo sapiens), sequence (O95633 whole entry, looked up): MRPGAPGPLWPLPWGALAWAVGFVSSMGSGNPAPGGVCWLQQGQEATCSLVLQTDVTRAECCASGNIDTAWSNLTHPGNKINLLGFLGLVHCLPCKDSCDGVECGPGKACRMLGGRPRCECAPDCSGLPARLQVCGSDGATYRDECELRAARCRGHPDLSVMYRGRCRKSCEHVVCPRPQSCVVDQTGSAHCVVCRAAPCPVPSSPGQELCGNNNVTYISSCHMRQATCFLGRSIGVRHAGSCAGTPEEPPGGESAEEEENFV

For `COc1ccc(NC(=O)O[C@H]2[C@H](OC(=O)Nc3ccccc3)[C@@H](OC(=O)Nc3ccccc3)[C@@H](OC)O[C@@H]2CO)cc1`, the composite z-score is 1.55 in test [1]; 3.27 in [5]; -0.0666 in [7]; 1.62 in test [8]; 0.822 in [9]; -0.0054 in test [10]. In addition, the composite z-score in test [11] turned out to be 1.55; in test [12] it was 0.25; in test [13], 0.39; in [15], 1.5; in test [16], 1.31; in test [17], 0.0729. The composite z-score in test [18] was 0.83; in [19] it was 0.396; in test [20], 0.385. Further, the z-score was 2.09 (inactive) in test [2]; -0.0554 (inactive) in [3]; -0.758 (inactive) in test [4]; -0.633 (inactive) in test [6]; -1.67 (inactive) in test [14].

Turning to `CCOC(=O)[C@H]1[C@@H]2C(=O)N3CCC[C@H]3[C@H](O[Si](C(C)C)(C(C)C)C(C)C)[C@H]2C=C2CCN(S(=O)(=O)c3ccc(C)cc3)C[C@H]21`, the composite z-score in test [1] was 1.55; in test [5], 2.38; in test [7], -0.0795; in [8], 0.55; in test [9], 1.09; in test [10], -0.0978. Moreover, the composite z-score was 0.779 in [11]; -0.341 in [12]; -0.535 in [13]; 1 in test [15]; 0.938 in test [16]; 0.586 in test [17]. Also, the composite z-score in [18] came out at 0.766; in [19], 0.593; in [20], 0.141. Further, the z-score was -0.212 (inactive) in test [2]; -0.772 (inactive) in test [3]; 1.04 (inactive) in [4]; -0.717 (inactive) in test [6]; -1.73 (inactive) in test [14].

Regarding `C=CCC(OC(C)=O)[C@@H]1[C@@H](N(Cc2ccc(-c3cccc(C(F)(F)F)c3)o2)C(=O)c2ccc(-c3ccccc3)cc2)c2cc(OCCCO)ccc2N1C(=O)c1ccc2ccccc2n1` (stereo not given in full), the composite z-score in [1] was -1.08; in test [5] it was -0.244; in [7], -0.0063; in test [8], -0.0955; in test [9] it was 0.0478; in test [10], -0.0656. Besides, the composite z-score is -0.219 in test [11]; 0.148 in test [12]; 0.202 in [13]; 0.129 in test [15]; -0.587 in test [16]; -0.049 in test [17]. For the same compound, the results for the composite z-score in test [18], in [19] and in test [20] were 0.472, -0.0126 and 1.28, respectively. For the same compound, the z-score in [2] is 0.672 (inactive); in test [3], 0.789 (inactive); in test [4], 0.847 (inactive); in test [6], -0.656 (inactive); in test [14], 0.39 (inactive).

As for `CC1CC/C=C\[C@H]2OC34C=CCN(C(C)C)C(=O)[C@H]3N(CCCCCCO)C(=O)[C@@H]4C2C(=O)O1` (stereo not given in full), the composite z-score in test [1] was -1.25; in test [5], -1.42; in test [7], -0.136; in test [8] it was -0.705; in [9], -0.514; in [10], -0.237. The composite z-score in test [11] is 0.733; in test [12] it was -0.242; in [13] it was 0.417; in [15] it was -1.16; in test [16] it was -1.22; in test [17] it was -0.755. For the same compound, the composite z-score in test [18] was -0.931; in test [19], -1.24; in [20], 0.25. In addition, the z-score in test [2] was -1.39 (inactive); in [3], -0.482 (inactive); in test [4] it was -1.27 (inactive); in [6] it was 2.5 (inactive); in test [14], -0.935 (inactive).

Consider `COc1ccc(CCNC(=O)[C@@]2(Sc3ccc(C)cc3)CC(=O)N(C3Cc4ccccc4C3)[C@@H]2c2ccc(CO)cc2)cc1`, for which the composite z-score amounted to 1.54 in test [1]; 1.88 in [5]; 0.0511 in test [7]; 2.07 in test [8]; 1.02 in [9]; 0.0707 in [10]. The composite z-score was 0.672 in test [11]; 0.167 in [12]; -0.0208 in [13]; 1.78 in [15]; 1.27 in test [16]; 0.494 in test [17]. For the same compound, the composite z-score in [18] worked out at 1.51; in [19], 2.06; in [20], 1.23. In addition, the z-score in test [2] was 0.593 (inactive); in test [3], -0.468 (inactive); in test [4], 0.707 (inactive); in [6], -1.79 (inactive); in test [14] it was -1.67 (inactive).
